Target: T1, USP38 (UniProt Q8NB14)
T1 sequence (whole entry): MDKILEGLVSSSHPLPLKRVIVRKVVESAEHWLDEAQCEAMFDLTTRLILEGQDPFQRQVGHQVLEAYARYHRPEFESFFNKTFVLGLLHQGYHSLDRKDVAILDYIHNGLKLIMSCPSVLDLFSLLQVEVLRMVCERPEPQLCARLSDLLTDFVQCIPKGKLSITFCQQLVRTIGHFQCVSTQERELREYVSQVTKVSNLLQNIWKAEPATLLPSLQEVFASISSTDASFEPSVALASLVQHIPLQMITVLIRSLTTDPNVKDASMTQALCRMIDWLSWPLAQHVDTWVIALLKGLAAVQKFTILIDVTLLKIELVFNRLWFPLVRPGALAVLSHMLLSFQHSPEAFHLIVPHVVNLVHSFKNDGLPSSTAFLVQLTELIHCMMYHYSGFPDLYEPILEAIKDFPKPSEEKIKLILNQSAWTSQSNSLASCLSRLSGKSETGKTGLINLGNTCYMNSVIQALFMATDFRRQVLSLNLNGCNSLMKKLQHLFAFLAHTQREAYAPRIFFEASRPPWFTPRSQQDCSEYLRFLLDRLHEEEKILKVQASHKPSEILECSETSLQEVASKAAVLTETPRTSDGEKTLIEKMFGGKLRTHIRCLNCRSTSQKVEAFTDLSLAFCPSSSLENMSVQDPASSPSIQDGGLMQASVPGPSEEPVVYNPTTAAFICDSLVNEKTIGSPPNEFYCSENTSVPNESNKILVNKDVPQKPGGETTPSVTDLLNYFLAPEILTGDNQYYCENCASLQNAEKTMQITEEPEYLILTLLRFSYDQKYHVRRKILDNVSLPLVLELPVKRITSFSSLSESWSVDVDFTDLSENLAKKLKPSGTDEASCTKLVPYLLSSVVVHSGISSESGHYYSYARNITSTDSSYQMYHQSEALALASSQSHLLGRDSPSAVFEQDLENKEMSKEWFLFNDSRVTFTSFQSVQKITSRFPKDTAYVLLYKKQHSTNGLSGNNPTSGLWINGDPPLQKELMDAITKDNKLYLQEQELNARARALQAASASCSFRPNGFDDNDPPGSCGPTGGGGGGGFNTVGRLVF
Experiment: log2 ratio of Biotin-Ahx-Ub-VS probe labelling (compound/DMSO); higher = less target engagement, active = hit call of the paper (q ≤ 0.05, log2 ratio ≤ -1)
Settings: treatment time: 3 h
How it was run: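 Average ratios of compound to vehicle were obtained by unpaired t-test. Beforehand, 495 µg samples of HEK293T lysate in buffer with protease inhibitors were treated in triplicate with compound over a concentration series or vehicle for 3 h, then with 0.5 µM final Biotin-Ahx-Ub-VS for 1 h. Labelled deubiquitinases were NeutrAvidin-enriched, digested and quantified label-free by diaPASEF LC-MS/MS in Spectronaut, normalised to the global median. Values are log2 and cover proteins with at least two unique peptides.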

Measured: log2 ratio of Biotin-Ahx-Ub-VS probe labelling

O=C(CCl)N[C@H]1CCCc2ccccc21
inactive: compound concentration: 0.78uM -0.147 | compound concentration: 1.56uM -0.192 | compound concentration: 3.13uM -0.169 | compound concentration: 6.25uM -0.0221 | compound concentration: 12.5uM -0.0585 | compound concentration: 25uM -0.166 | compound concentration: 50uM -0.069 | compound concentration: 100uM -0.102 | compound concentration: 200uM -0.211

Reference: the supplement of paper PMC11732987, “Enantioselective OTUD7B fragment discovery through chemoproteomics screening and high-throughput optimisation” (Communications Chemistry, 2025)
